Screening data (PubChem)
KB-3-1 tox – KB-3-1 parental cell cytotoxicity; KB-3-1 viability, CellTiter-Glo ATP luminescence, 72 h; Potency, µM (highest dose often 46.1 µM), most hits filed as cytotoxic; 1.4% of 400,000 active; also: nearly all actives have a fitted effect of over 60% in size
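Cells are dispensed, compounds pinned in, plates held at 37 °C for 72 h, then CellTiter-Glo is added and luminescence read after 10 minutes. Cell line: parental KB-3-1 in phenol-red-free DMEM, 10% FBS.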
KB-V1 cytotox – KB-V1 MDR subline cytotoxicity; Potency, µM (highest dose often 46.1 µM), most hits filed as cytotoxic; KB-V1 MDR cells viability, CellTiter-Glo, 72 h; 3.4% of 400,000 active; also: nearly all actives have a fitted effect of over 60% in size
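Potencies derive from concentration-effect curves fitted to normalized luminescence (CellTiter-Glo) of KB-V1 cells treated for 72 h at 37 degrees C in phenol-red-free DMEM containing 10% FBS.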
HT1080 IDH1KD tx – kills HT-1080 cells with IDH1 knockdown | 2% of 360,000 active | HT-1080 IDH1 knockdown viability, ATP luminescence, 48 h | Potency, µM (top dose mostly 46.1 µM), usual class: cytotoxic
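Assay cells: HT-1080 with IDH1 knockdown, 750 per well, RPMI/5% FBS. Exposure: 48 h at 37 °C following 2 h pre-incubation. Read: CellTiter-Glo luminescence; fitted concentration-response, curve class assigned.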
TDP1 cell CPT – growth inhibition of DT40 Tdp1-/-;hTDP1 cells with camptothecin (screen for TDP1 inhibitors). AID 686979. Potency, µM (highest dose often 46.2 µM), actives largely listed as inhibitors. 12% of 420,000 active. chicken DT40 Tdp1-/-;hTDP1 cells + 20 nM CPT, ATP luminescence, 48 h; also: nearly all actives have a fitted effect of over 55% in size
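Cell growth measured by CellTiter-Glo luminescence after a minimum 48 h, 37 C compound exposure with 20 nM CPT in Tdp1-knockout DT40 cells stably expressing hTDP1, seeded 400/well; qHTS titration format.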
DT40 TDP1 no CPT – qHTS for Inhibitors of human tyrosyl-DNA phosphodiesterase 1 (TDP1): qHTS in cells in absence of CPT. Potency, µM (top dose mostly 46.2 µM), most hits filed as inhibitors. 15% of 420,000 active. DT40 Tdp1-/- hTDP1 cells, no CPT, ATP luminescence, 48 h. AID 686978, 2013; also: nearly all actives have a fitted effect of over 55% in size
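Readout: luminescence from CellTiter-Glo after 30 min in the dark at RT. Cells: DT40 Tdp1-/- with stable hTDP1, 400/well. Exposure: compounds alone, ≥48 hr, 37 °C.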
HT1080NT lethal – kills 2HG-producing HT-1080-NT fibrosarcoma cells. HT-1080-NT fibrosarcoma viability, CellTiter-Glo ATP luminescence, 48 h. 1.6% of 360,000 active. Potency, µM (doses to about 46.1 µM), most hits filed as cytotoxic. AID 686970;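 also: NT is the 2HG producing partner of a matched IDH1 knockdown line; nearly all actives have a fitted effect of over 55% in size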
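HT-1080-NT fibrosarcoma cells (2HG-overproducing), 750 cells/well in RPMI with 5% FBS, dosed after 2 h and incubated 48 h at 37C. CellTiter-Glo luminescence normalized to DMSO and no-cell wells; concentration-response curves fitted and classed.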
A number is an active result; – = inactive; ? = inconclusive; · = not tested or not shown; [ ] = another dose, or the depositor's remark. A selection: hits, their analogues and other compounds. The true share with any hit is near 19%. Calls follow the shape of the dose curve; as a rule, active = well fitted curve in the direction sought with a large enough effect; inconclusive = small, poorly fitted or top-dose-only effect, or another doubt; inactive = no such curve, though single readings can be large; an effect the other way counts as inactive or inconclusive.

SMILES	KB-3-1 tox	KB-V1 cytotox	HT1080 IDH1KD tx	TDP1 cell CPT	DT40 TDP1 no CPT	HT1080NT lethal
O=c1c(OCc2ccccc2)cccn1Cc1ccccc1	–	?	–	–	?	–
CC1(C)Cc2c(sc3c2c(=N)n(Cc2ccco2)c(=O)n3CC(=O)Nc2cccc(Cl)c2)CO1	–	–	–	?	20.6µM	–
Cc1[nH]c2ccccc2c1C1(O)C(=O)N(Cc2ccc3c(c2)OCO3)c2ccccc21 (centres undefined)	?	?	?	3.3µM	5.2µM	–
C/C(=N\NC(=O)CSc1nc(C)cc(C)n1)c1cccs1	–	–	–	–	–	–
CC(CNC(=S)Nc1cc(F)cc(F)c1)CSc1ccc(Cl)cc1 (centres undefined)	–	?	?	?	26µM	18µM
Cc1ccc(C)c(S(=O)(=O)N2CCN(C(=O)CCCc3c[nH]c4ccccc34)CC2)c1	–	?	–	?	23µM	–
COC(=O)c1cc(CNC(=O)c2cccc(C)c2)cc(NC(=O)c2ccncc2)c1	·	·	·	–[9.04 µM]	–	·
Nc1ccn(CC(=O)N[C@H](CO)Cc2c[nH]c3ccccc23)c(=O)n1	–	–	–	–	–	–
Nc1c(C(=O)NCCc2ccccc2)nnn1CC(=O)Nc1ccc(Cl)cc1	·	·	·	–	–	·
COc1ccc(CC(=O)N(c2ccccc2)c2nc(C)cs2)cc1	–	16.4µM	–	18.4µM	13µM	–
COc1ccc(-c2noc(N3CCC(C(=O)Nc4ccc(F)cc4)CC3)n2)cc1	–	–	–	–	–	–
Cc1cc[n+](CC#N)cc1	?	?	·	–	–	·
COc1cccc(-c2nc(NC(C)(C)C)c3ccccc3n2)c1O	?	23.1µM	?	?	20.6µM	?
CCc1ccc(NC(=O)CSc2nc3nccnc3c(=O)n2CCc2c[nH]c3ccccc23)cc1	·	·	·	8.2µM	4.11µM	·
Cc1ccc2cc(C(c3nnnn3C3CCCC3)N(Cc3cccnc3)Cc3ccco3)c(=O)[nH]c2c1 (centres undefined)	–	?	–	?	?	?
CCCCCCc1nc2nc(Cl)c(Cl)nc2[nH]1	–	?	–	18µM	8.2µM	–
Cc1ccc(C(=O)NNC(=O)Cn2nnc3ccccc32)cc1	–	–	–	–	–	–
O=C(Cn1ccnc1)c1ccc(Cl)cc1	–	–	–	–	–	–
Cc1cccc(-c2cccc(NC(=O)C3CCCN(C(=O)c4csc(C)n4)C3)c2)c1 (centres undefined)	–	–	?	1.46µM	1.3µM	–
OC[C@@H]1CN(Cc2cccs2)C[C@H](n2cnc3c(NCc4ccncc4)ncnc32)O1	–	–	–	–	–	–
O=C(Nc1cccc(Cl)c1)Nc1ccccc1OCc1cc(=O)n2ccccc2n1	·	·	·	–	–	·
CCOC(=O)c1cc(-c2ccccc2)n(CC(=O)NC2CCC(C)CC2)c1C (centres undefined)	·	·	·	14.6µM	11.6µM	·
O=C(NCCc1ccccc1)c1ccc2c(c1)N(Cc1c(F)cccc1Cl)C(=O)CS2	–	–	·	15µM	9.2µM	·
C/C(=N\NC(=O)c1ccc(NS(=O)(=O)c2cccs2)cc1)c1ccc(C(C)(C)C)cc1	–	–	?	7.3µM	9.2µM	?
Cc1ccc(C(=O)N(CC(=O)NC2CCCCC2)c2ccccc2C)s1	–	?	–	?	23.1µM	–
SMILES	KB-3-1 tox	KB-V1 cytotox	HT1080 IDH1KD tx	TDP1 cell CPT	DT40 TDP1 no CPT	HT1080NT lethal
O=C1CCC[C@@H]2C=C[C@H](c3ccc(Br)cc3)[C@H]3CCN1[C@@H]32	?	–	–	?	18µM	–
COc1ccccc1N1CCN(CCCNC(=O)Cn2ncc3c([nH]c4ccccc43)c2=O)CC1	–	?	–	?	21µM	–
O=C(CSc1cn(CCNC(=O)c2ccccc2F)c2ccccc12)Nc1ccccc1F	–	–	·	?	?	·
COC(=O)CN(C#N)c1nc(NC(C)C)nc(NC(C)C)n1	–	–	–	–	–	–
Cc1cccc(NC(=O)c2nc[nH]c2C(=O)NCCN(CCNC(=O)c2[nH]cnc2C(=O)Nc2cccc(C)c2)CCNC(=O)c2[nH]cnc2C(=O)Nc2cccc(C)c2)c1	?	–	–	6.5µM	5.8µM	–
COc1ccc(CCNC(=O)c2cc3cc(Cl)ccc3nc2N)cc1OC	–	–	18µM	13µM	8.2µM	–
CN(C)c1ncc2nc(CCc3ccccc3)c(=O)n(-c3ccccc3)c2n1	·	·	·	–	–	·
CCCN(C(=O)COC(=O)CCOc1ccccc1C)c1c(N)n(Cc2ccccc2)c(=O)[nH]c1=O	–	–	–	–	–	–
COc1ccc(/C=N\NC(=O)COc2ccccc2Cl)cc1Cn1nc(C)cc1C	–	–	?	?	23µM	?
COc1ccc(-c2c(N)n[nH]c2C)cc1OC	–	–	–	–	–	–
CCCc1cc(=O)oc2cc(C)cc(OCC(=O)NCCN3CCOCC3)c12	–	–	–	–	–	–
CCCCN1C(=O)C(NC(C)=O)c2cc(Br)ccc21 (centres undefined)	–	?	–	?	20.6µM	–
Cc1cc(/C=C(\C#N)C(=O)NCCc2c[nH]c3ccccc23)c(C)n1C	–	–	–	?	?	–
COc1ccc(NC(=O)C(c2ccccc2F)n2c(=O)c(-c3cc4ccccc4[nH]3)nc3ccccc32)cc1 (centres undefined)	–	–	?	16µM	13µM	?
COc1ccc(NC(=O)COc2cc(C)cc(C)c2)cc1S(=O)(=O)N1CCCCC1	?	18.4µM	?	7.31µM	8.2µM	?
CC/C(=C\c1ccc(N(C)C)cc1)c1ccncc1	21µM	10µM	?	23µM	?	?
CC(=O)c1ccc(OC(C)C(=O)OCC(=O)NCCc2ccccc2)cc1 (centres undefined)	–	–	–	–	–	–
O=c1c(-c2cccc(F)c2)nc2cncnc2n1Cc1ccc(F)cc1	·	·	·	–	–	·
CC(C)Sc1ncc(Cl)c(C(=O)Nc2ccc(S(=O)(=O)N3CCCCC3C)cc2)n1 (centres undefined)	–	–	·	?	18.4µM	·
CCOc1ccc(OCC)c(NC(=O)Cn2cccc2)c1	–	?	–	–	–	–
COc1ccc(NS(=O)(=O)c2ccc(S(=O)(=O)N3CCOCC3)cc2)cc1	–	?	–	?	16µM	–
COc1ccc(CN2CCOc3ccc(CN4CCC(O)CC4)cc3C2)c(OC)c1OC	·	·	·	–	–	·
CCc1cccc(CC)c1N(COC)C(=O)Cn1nnc2ccccc21	–	–	–	–	?	–
Cc1cccc(NC(=O)C2CCCN(S(=O)(=O)c3cccc4cccnc34)C2)c1 (centres undefined)	–	–	–	18.4µM	23.1µM	–
